We go through ten compounds from PubChem BioAssay.

Experiment [1] relates to Hepatitis C virus NS3 helicase. Put plainly: blockers of NS3h binding to ssDNA – biochemical, fluorescence polarization, LOPAC1280 library, primary screen (AID 687035; in the data active means inhibition above about 37%). The note with it: Purified HCV NS3 helicase, Cy5-dT15 ssDNA binding fluorescence polarization; stronger effect = higher value; concentration not given here. Background: Polarisation of emitted light reports the rotation of a fluorescent probe.

Experiment [2] is described as follows: compounds altering Cy5-DNA-NS3h complex signal – biochemical, LOPAC1280, artefact control for HCV NS3 helicase inhibitor project (AID 687037; call rule not given here). The note with it: Cy5-DNA-NS3h complex fluorescence interference counterscreen. Background: A counterscreen serves to expose hits that act by an unwanted route or on another target.
The nature of experiment [3]: viability loss with induced miR-34 in A549 – imaging, A549 dox-inducible miR-34, nuclei and caspase counts, primary screen (AID 1347080). The settings on record: A549 miR-34 inducible, Hoechst nuclei count, 48 h.
Experiment [4] can be described thus: MELAS cybrid and Rieske KO viability enhancers – cell-based, MELAS cybrids, Rieske KO mouse fibroblasts, CellTiter-Glo, primary screen (AID 1508586;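 active means mean z-score across replicates of 1.96 or higher in either the MELAS or the Rieske mutant cell line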;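 further: z relative to plate mean and SD of compound and empty wells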). The settings on record: low glucose.
A short description of experiment [5]: galactose survival enhancers in mitochondrial complex I cybrids – cell-based, galactose medium, ATP luminescence, primary screen (AID 1645843;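 active means z-score of at least 1.8 in each of two replicates, scored against plate mean and spread of sample wells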;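 further: positive z means more ATP and so rescue of galactose-driven cybrid death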). The note with it: complex I mutant cybrid cells, 72 h, stronger effect = higher value.
Experiment [6] in a line: compounds altering viability of human ES cells (AID 493140; call rule not given here;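 further: cells exposed to compounds for four days before counting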). The note with it: human embryonic stem cell survival screen; stronger effect = higher value.
Experiment [7] is described as follows: P. berghei load reduction in hepatocytes – cell-based, HepG2, luciferase luminescence, HepG2 viability, primary screen (AID 624349; in the data active means parasite load remaining mostly below about 12%, no sharp cut-off; inactive means mostly above about 10%;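 further: 100% = mean of DMSO negative control wells on the same plate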). The settings on record: P. berghei liver stage in HepG2, luciferase luminescence, concentration not given here; parasite load remaining: stronger effect = lower value; viability: measured here: HepG2 viability without parasites.
For experiment [8], the target named is ATP-dependent translocase ABCB1 (Homo sapiens) (UniProt P08183). Put plainly: P-glycoprotein substrate transport blockade – cell-based (AID 377; in the data active means fluorescence slope change above about 50%). The settings on record: MDR1-expressing cells, fluorescent substrate accumulation slope; stronger effect = higher value; concentration not given here.
Experiment [9] addresses NAD(+) hydrolase SARM1 (Homo sapiens) (UniProt Q6SZW1). Put plainly: blocking NAD cleavage by SARM1 SAM-TIR – cell lysate, NAD-Glo luminescence (AID 1508614;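 active means compound whose remaining NAD level is above about 45 nM, limit read from the data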). The note with it: SAM-TIR HEK293T lysate NADase, at 1 µM, stronger effect = higher value.
Where [10] appears, read: stronger effect = lower value, cell number ratio, induced over uninduced.
Where [11] appears, read: measured here: relative caspase fold change +Dox/-Dox.
Setting [12] is: measured here: total cells with miR-34 induction, stronger effect = lower value.
[13] abbreviates: measured here: total cells without miR-34 induction.
Where [14] appears, read: MELAS cybrid survival, CellTiter-Glo 48 h, stronger effect = higher value.
The mark [15] stands for this setting: Rieske KO mouse fibroblast survival, CellTiter-Glo 72 h.

Several values for one entry are separate records, joined by “and”; a condition that tells them apart may be missing. Equal values may be shown once. Inconclusive results are not listed. Activity calls are given as the source filed them.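 How the source made its calls, unless noted: active means compounds whose cell count with miR-34 switched on is under 0.7 times the count with it off; inactive means the rest.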

Chain of ATP-dependent translocase ABCB1 (Homo sapiens) (P08183 whole entry, looked up): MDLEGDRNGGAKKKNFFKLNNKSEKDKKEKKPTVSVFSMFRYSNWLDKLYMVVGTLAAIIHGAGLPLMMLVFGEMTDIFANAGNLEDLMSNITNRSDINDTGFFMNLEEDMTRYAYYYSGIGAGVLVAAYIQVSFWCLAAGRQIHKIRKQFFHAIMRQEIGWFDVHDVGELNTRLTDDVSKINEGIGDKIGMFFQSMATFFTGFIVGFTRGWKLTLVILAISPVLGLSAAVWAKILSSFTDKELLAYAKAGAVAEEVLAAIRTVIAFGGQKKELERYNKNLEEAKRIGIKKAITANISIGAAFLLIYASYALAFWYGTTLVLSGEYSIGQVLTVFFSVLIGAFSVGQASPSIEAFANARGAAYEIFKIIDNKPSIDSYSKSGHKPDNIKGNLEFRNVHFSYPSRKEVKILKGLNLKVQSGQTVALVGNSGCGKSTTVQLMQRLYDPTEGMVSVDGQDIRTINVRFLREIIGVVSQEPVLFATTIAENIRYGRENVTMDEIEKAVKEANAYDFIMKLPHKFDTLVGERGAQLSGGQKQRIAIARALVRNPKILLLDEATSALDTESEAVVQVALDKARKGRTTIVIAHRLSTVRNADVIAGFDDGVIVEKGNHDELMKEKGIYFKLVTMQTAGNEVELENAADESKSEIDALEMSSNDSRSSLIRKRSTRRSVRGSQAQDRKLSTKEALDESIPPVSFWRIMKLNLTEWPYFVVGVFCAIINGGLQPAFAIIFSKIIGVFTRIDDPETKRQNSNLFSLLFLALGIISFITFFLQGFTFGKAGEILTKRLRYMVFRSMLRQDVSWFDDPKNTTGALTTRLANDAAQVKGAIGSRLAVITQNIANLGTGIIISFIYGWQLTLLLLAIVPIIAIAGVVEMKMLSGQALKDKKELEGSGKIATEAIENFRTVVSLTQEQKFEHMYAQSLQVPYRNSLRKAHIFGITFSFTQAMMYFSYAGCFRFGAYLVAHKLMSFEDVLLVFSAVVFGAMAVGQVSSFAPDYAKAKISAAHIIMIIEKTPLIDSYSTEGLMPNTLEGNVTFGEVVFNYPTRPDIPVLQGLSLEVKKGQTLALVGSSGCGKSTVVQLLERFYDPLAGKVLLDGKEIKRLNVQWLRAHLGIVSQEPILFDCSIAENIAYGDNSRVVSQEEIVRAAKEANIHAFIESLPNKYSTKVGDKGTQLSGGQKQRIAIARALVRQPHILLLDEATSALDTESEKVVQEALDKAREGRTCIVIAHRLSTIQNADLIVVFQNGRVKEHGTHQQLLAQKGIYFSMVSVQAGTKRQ
Chain of NAD(+) hydrolase SARM1 (Homo sapiens) (Q6SZW1 whole entry, looked up): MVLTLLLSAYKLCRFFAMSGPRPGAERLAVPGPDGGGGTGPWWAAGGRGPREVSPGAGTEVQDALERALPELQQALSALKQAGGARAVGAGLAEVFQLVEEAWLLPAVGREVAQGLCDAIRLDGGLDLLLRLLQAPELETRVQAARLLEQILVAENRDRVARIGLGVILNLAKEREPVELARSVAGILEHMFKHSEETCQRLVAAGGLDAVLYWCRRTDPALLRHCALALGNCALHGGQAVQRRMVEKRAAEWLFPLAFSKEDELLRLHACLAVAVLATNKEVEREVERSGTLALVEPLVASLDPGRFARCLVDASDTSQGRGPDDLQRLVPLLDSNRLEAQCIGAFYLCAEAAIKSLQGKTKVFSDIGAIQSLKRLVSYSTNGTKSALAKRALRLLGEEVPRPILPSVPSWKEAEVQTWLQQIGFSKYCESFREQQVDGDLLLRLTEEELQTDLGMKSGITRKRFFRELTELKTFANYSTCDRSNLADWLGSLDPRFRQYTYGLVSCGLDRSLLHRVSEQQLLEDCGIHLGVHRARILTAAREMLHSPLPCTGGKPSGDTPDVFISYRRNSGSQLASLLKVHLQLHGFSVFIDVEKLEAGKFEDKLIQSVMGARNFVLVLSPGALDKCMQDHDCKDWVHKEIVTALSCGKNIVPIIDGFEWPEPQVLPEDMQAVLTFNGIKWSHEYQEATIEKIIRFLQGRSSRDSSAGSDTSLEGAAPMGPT

On to `CCCCCN(C)CCC(O)(P(=O)(O)O)P(=O)(O)O`, for which, in [1], the inhibition (as a rule, the relative decrease from the control value, in per cent) is -2% (inactive). The fluorescence ratio (interference) in experiment [2] is 1 (inactive). Also, the fold change was 0.977 (inactive) and 0.868 (inactive) in [3] (setting [10]); 0.937 and 1.66 in [3] (setting [11]). In addition, the cell count in [3] (setting [12]) was 10500 and 8850; in experiment [3] (setting [13]), 10800 and 10200. Besides, the z-score was -0.786 (inactive) and -0.235 (inactive) in experiment [4] (setting [14]); 0.068 and -1.03 in experiment [4] (setting [15]); 0.42 (inactive) and 0.08 (inactive) in experiment [5].

For `Clc1ccc(C(Cn2ccnc2)OCc2csc3c(Cl)cccc23)c(Cl)c1` (centres undefined), in experiment [6], the survival is 10.7 (inactive). Further, the parasite load remaining in [7] was 93.3% (inactive) and 30.9% (inactive). For the same compound, the viability (commonly a read-out of living cells in per cent, often relative to untreated cells) in experiment [7] was 80.2% and 95%. Also, the fold change was 0.952 (inactive) and 0.861 (inactive) in experiment [3] (stronger effect = lower value); 0.728 and 1 in experiment [3] (setting [11]). In addition, the cell count in experiment [3] (setting [12]) was 7030 and 8370; in [3] (setting [13]), 7390 and 9720. Further, the z-score in experiment [4] (setting [14]) is 0.182 and 1.75 (inactive); in [4] (setting [15]) it was 2.82 and 1.72.

Regarding `C[C@]12CC(=CO)C(=O)CC1CCC1C2CC[C@@]2(C)C1CC[C@]2(C)O` (some centres undefined), the fold change in [3] (stronger effect = lower value) was 0.96 (inactive); in experiment [3] (setting [11]), 2.87. Further, the cell count turned out to be 9400 in experiment [3] (setting [12]) and 9790 in [3] (setting [13]). Also, in experiment [5], the z-score is -1.14 (inactive).

Take `CN1CC[C@@]2(C)c3cc(O)ccc3N(C)[C@H]12`: the parasite load remaining in experiment [7] was 82.4% (inactive). In addition, in experiment [7], the viability came out at 73.5%. Further, the fold change in experiment [3] (setting [10]) was 0.908 (inactive); in experiment [3] (setting [11]) it was 0.758. Also, the cell count in experiment [3] (setting [12]) came to 8570; in experiment [3] (setting [13]), 9440. Also, the z-score in [4] (setting [14]) was 0.308 (inactive); in experiment [4] (setting [15]) it was 1.44.

In the case of `CN[C@@H]1[C@@H](O)[C@@H](O[C@@H]2[C@@H](O)[C@H](O[C@H]3O[C@H]([C@@H](C)NC)CC[C@H]3N)[C@@H](N)C[C@H]2N)OC[C@]1(C)O` (tested in a mixture with another compound), in [6], the survival is 18.8 (inactive). The parasite load remaining in experiment [7] is 54.7% (inactive) and 51.8% (inactive). Moreover, the viability in experiment [7] was 60.6% and 91.5%. The results for the fold change in experiment [3] (stronger effect = lower value) and in [3] (setting [11]) were 1.02 (inactive) and 0.941, respectively. Also, the values for the cell count in experiment [3] (setting [12]) and in [3] (setting [13]) were 8090 and 7960, respectively. Further, the z-score is -0.902 (inactive) in experiment [4] (setting [14]) and -0.563 in [4] (setting [15]).

As for `CC(=O)OCC(=O)[C@H]1CC[C@H]2[C@@H]3CC[C@H]4C[C@H](O)CC[C@]4(C)[C@H]3C(=O)C[C@]12C`, in experiment [6], the survival was 32.2 (inactive). The parasite load remaining in experiment [7] is 133% (inactive). Also, the viability in [7] came to 77.5%. For the same compound, the fold change in experiment [3] (stronger effect = lower value) is 0.969 (inactive); in experiment [3] (setting [11]), 0.588. The cell count was found to be 8940 in experiment [3] (setting [12]) and 9230 in [3] (setting [13]). The z-score in experiment [4] (setting [14]) was -0.0226 (inactive); in experiment [4] (setting [15]) it was 0.294.

With `C[C@]12CCC(O)CC1=CCC1C2CC[C@@]2(C)C1CC[C@]2(C)O` (some centres undefined), the fold change in experiment [3] (stronger effect = lower value) is 0.929 (inactive); in [3] (setting [11]) it was 1.41. In addition, the cell count in experiment [3] (setting [12]) came to 9340; in experiment [3] (setting [13]), 10100. Also, the z-score in experiment [5] was -0.34 (inactive).

Regarding `C(#CCN1CCCC1)CN1CCCC1`, the fluorescence slope change in experiment [8] is 19.7% (inactive). Besides, the survival in [6] is 6.42 (inactive). Further, the parasite load remaining in experiment [7] is 82.8% (inactive) and 98.5% (inactive). The viability in [7] was 112% and 92.6%. In addition, the fold change in experiment [3] (setting [10]) was 0.85 (inactive); in experiment [3] (setting [11]), 1.28. The cell count worked out at 8550 in [3] (setting [12]) and 10100 in [3] (setting [13]). Further, the z-score in [4] (setting [14]) was 0.0358 (inactive); in experiment [4] (setting [15]), -0.183.

As for `C#CC(C)(O)CC` (centres undefined), the figures for the fold change in [3] (stronger effect = lower value) and in [3] (setting [11]) were 0.85 (inactive) and 1.03, respectively. The cell count was 8040 in [3] (setting [12]) and 9450 in experiment [3] (setting [13]). Further, the remaining NAD in experiment [9] is 10 nM (inactive).

Turning to `CCC1C=CC=CCC(C)C(O)C(C)C(=O)C(C)C(O)C(C)C(=O)C(C)C(O)C(C)C=CC(=O)OC2C(C)C(CC1)O[C@@]1(CCC(C)C(CC(C)O)O1)C2C` (some centres undefined), the values for the fold change in experiment [3] (setting [10]) and in [3] (setting [11]) were 1.03 (inactive) and 1.64, respectively. Also, the cell count in experiment [3] (setting [12]) was found to be 7130; in experiment [3] (setting [13]), 6920. The z-score in experiment [5] is -0.03 (inactive).
